Test results: PubChem BioAssay

Assays:
[1] = system: Human papillomavirus type 1a protein E7 (residues 44-93); assay: small molecules binding HPV E7 44-93 – biochemical, small-molecule microarray, residues 44-93, 635 nm fluorescence, primary screen (AID 1108); conditions: fluorescence 635 nm, higher = more signal;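 note: E7 fragment applied at 1 µg/mL in TBST for 1 h at 4 C; score combines spot fluorescence with its signal to noise ratio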
[2] = hepatitis C replication reporter changes, two-sided – Huh7 cells, luciferase reporter, HCV replication inhibitor project, primary screen (AID 1109); conditions: Huh7 HCV replicon luciferase reporter, 48 h; higher = more signal;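 note: huh7 hepatoma cells harbouring a luciferase neomycin HCV replicon reporter; luciferase luminescence as measure of HCV replicon replication; test concentration not given here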
[3] = target: Left-right determination factor 2 (Homo sapiens) (UniProt O00292); assay: small molecules binding LEFTY2 protein – biochemical, small-molecule microarray, 635 nm fluorescence scan, primary screen (AID 1110); conditions: higher = more signal
Chain of Left-right determination factor 2 (Homo sapiens) (O00292 whole entry, looked up): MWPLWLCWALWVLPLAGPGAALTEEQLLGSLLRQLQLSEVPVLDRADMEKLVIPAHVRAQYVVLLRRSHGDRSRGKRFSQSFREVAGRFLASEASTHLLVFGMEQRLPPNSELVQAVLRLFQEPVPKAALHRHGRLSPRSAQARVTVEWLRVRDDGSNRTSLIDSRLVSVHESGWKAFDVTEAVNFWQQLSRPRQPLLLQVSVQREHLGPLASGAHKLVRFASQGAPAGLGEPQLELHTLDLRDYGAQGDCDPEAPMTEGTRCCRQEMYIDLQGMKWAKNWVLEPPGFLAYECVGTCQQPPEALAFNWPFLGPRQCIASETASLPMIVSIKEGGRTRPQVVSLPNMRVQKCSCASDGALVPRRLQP

[4] = target: Calmodulin-1 (Homo sapiens) (UniProt P0DP23); assay: small molecules binding calmodulin-1 with EGTA – biochemical, small-molecule microarray, Cy5-labelled CALM1, profiling panel (AID 1111); conditions: Cy5-CALM1 binding fluorescence, higher = more signal;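 note: labelled calmodulin applied in Tris saline Tween buffer holding calcium plus EGTA and DTT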
[5] = target: Calmodulin-1 (Homo sapiens) (UniProt P0DP23); assay: small molecules binding Ca-loaded calmodulin-1 – biochemical, small-molecule microarray, Cy5-labelled CALM1, plus calcium, artefact control for SMM control-protein annotation, profiling panel (AID 1112); conditions: Cy5-CALM1 binding fluorescence, higher = more signal;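 note: score merges spot fluorescence with signal to noise from triplicate slides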
[6] = probe aWnt5a binding to arrayed compounds – biochemical, biotinylated probe, 635/667 nm fluorescence, primary screen (AID 1113); conditions: small-molecule microarray, higher = more signal;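 note: score merges 667 nm fluorescence intensity with signal-to-noise per printed feature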
[7] = probe aShh binding to arrayed compounds – biochemical, biotinylated probe, 635/667 nm fluorescence, primary screen (AID 1114); conditions: small-molecule microarray, higher = more signal;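 note: probe is biotin-labelled aShh protein from a stem cell growth factor screen; measures binding of labelled protein to compounds printed on the slide; score merges feature fluorescence at 667 nm with signal-to-noise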
[8] = probe aNog binding to arrayed compounds – biochemical, biotinylated probe, 635/667 nm fluorescence, primary screen (AID 1115); conditions: small-molecule microarray, higher = more signal;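 note: probe is biotinylated aNog protein used at 0.15 µg/mL for 1 h at 4 C; z-score combines 667 nm fluorescence of each spot with its signal to noise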
[9] = target: Torsin-1A-interacting protein 1 (Homo sapiens) (UniProt Q5JTV8); assay: compound microarray binding of lysate hLAP1 – cell lysate, small-molecule microarray, COS7 lysate, 635/667 nm fluorescence, primary screen (AID 1116); conditions: 635 nm fluorescence, higher = more signal
Chain of Torsin-1A-interacting protein 1 (Homo sapiens) (Q5JTV8 whole entry, looked up): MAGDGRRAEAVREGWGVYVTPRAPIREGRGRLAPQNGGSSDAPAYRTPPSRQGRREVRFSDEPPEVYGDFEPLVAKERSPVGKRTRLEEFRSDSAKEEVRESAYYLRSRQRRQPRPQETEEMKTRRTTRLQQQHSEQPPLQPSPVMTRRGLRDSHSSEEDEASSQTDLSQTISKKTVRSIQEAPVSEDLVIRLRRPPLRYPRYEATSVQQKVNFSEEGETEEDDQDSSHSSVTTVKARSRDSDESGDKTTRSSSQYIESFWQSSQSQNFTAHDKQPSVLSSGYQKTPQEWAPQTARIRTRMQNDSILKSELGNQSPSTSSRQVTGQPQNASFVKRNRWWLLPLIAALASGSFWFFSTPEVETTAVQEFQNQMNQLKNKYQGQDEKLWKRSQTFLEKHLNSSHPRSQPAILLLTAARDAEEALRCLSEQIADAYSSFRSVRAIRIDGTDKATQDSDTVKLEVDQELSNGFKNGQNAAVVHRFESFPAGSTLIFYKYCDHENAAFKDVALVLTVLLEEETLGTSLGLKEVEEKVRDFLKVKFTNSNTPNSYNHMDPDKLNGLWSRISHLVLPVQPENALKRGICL

[10] = target: Alpha-bungarotoxin (Bungarus multicinctus) (UniProt P60615); assay: compounds binding labelled alpha-BTX control protein – biochemical, small-molecule microarray, Alexa647 label, 635/667 nm fluorescence, artefact control for SMM control protein annotation, profiling panel (AID 1117); conditions: alpha-BTX-A647 binding fluorescence, higher = more signal
Chain of Alpha-bungarotoxin (Bungarus multicinctus) (P60615 whole entry, looked up): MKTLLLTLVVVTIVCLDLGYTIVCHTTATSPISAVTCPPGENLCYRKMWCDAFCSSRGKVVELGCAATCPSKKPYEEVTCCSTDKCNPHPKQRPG

| SMILES | composite z-score [1] | z-score [2] | composite z-score [3] | composite z-score [4] | composite z-score [5] | composite z-score [6] | composite z-score [7] | composite z-score [8] | composite z-score [9] | composite z-score [10] |
| --- | --- | --- | --- | --- | --- | --- | --- | --- | --- | --- |
| Cc1ccc([C@H]2C(C(=O)O)=CCN2S(=O)(=O)c2ccc(C)cc2)cc1 | 0.964 | -1.02 | -0.441 | 0.659 | 0.261 | -0.001 | -0.0709 | -0.333 | 1.54 | 0.705 |
| CCN(CC)c1ccc(N2CC=CC34O[C@@H]5/C=C\CCC(C)OC(=O)C5[C@H]3C(=O)N(CCCCCO)[C@@H]4C2=O)cc1 (stereo not given in full) | -2.06 | 0.008 | -1.5 | -0.407 | 0.381 | -0.0346 | -0.253 | -0.234 | -1.59 | -0.324 |
| CC(=O)NCCCC[C@@H]1NC(=O)[C@H]2C[C@@H](C(=O)O)[C@@H](c3ccc(O)cc3)N2C1=O | 1.12 | -3.1 | 1.08 | 0.192 | -0.548 | 0.0825 | 0.108 | 0.005 | 0.0682 | 0.626 |
| O=c1cccc(-c2ccccc2Cl)o1 | 0.201 | -0.143 | -0.12 | -0.559 | -0.503 | -0.124 | 0.0952 | -0.593 | 0.21 | -0.183 |
| O=C1O[C@@H](c2ccccc2)[C@@H](c2ccccc2)N2[C@@H](c3ccccc3OCCO)[C@]3(C(=O)Nc4ccc(C#CC5(O)CCCCCC5)cc43)[C@@H](C(=O)N3CCN(c4ncccn4)CC3)[C@H]12 | 1.38 | -2.29 | 0.409 | 0.586 | 0.671 | -0.0165 | -0.0234 | 0.118 | 1.5 | 0.894 |
| C=CCNC(=O)[C@@H]1[C@H]2C(=O)O[C@H](c3ccccc3)[C@H](c3ccccc3)N2[C@H](c2ccc(OCCO)cc2)[C@@]12C(=O)N(C(=O)OCCOC)c1ccc(C#CCNC(N)=O)cc12 | 0.79 | -0.635 | 0.735 | 0.597 | 0.386 | 0.0136 | 0.275 | -0.42 | 0.55 | 1.53 |
| CC1CC/C=C\[C@H]2OC34C=CCN(c5ccc6ccccc6c5)C(=O)[C@H]3N(CCO)C(=O)[C@@H]4C2C(=O)O1 (stereo not given in full) | -0.619 | -0.626 | -2.09 | -0.832 | -0.202 | -0.205 | 0.192 | 0.831 | 3.26 | -1.01 |
| O=C1O[C@H](c2ccccc2)[C@H](c2ccccc2)N2[C@H]1[C@@H](C(=O)NC[C@H](O)c1ccccc1)[C@]1(C(=O)Nc3ccccc31)[C@H]2c1ccc(O)cc1 | 0.69 | -0.705 | 0.733 | 1.06 | 0.659 | -0.124 | -0.138 | 0.293 | 0.825 | 0.771 |
| COC(=O)C(CC#Cc1ccc2c(c1)[C@]1(C(=O)N2)[C@H](c2ccccc2OCCO)N2[C@H](c3ccccc3)[C@H](c3ccccc3)OC(=O)[C@H]2[C@@H]1C(=O)O)C(=O)OC | 1.43 | -0.567 | 0.17 | 1.61 | 0.701 | 0.0597 | 0.218 | 0.0258 | 0.967 | 1.94 |
| CO[C@H]1O[C@H](CO)[C@@H](OC(=O)Nc2ccccc2)[C@@H]2OC(=O)[C@@H](Cc3ccc4ccccc4c3)C/C=C/C[C@H](Cc3ccc4ccccc4c3)C(=O)O[C@@H]12 | 0.601 | -2.92 | 0.0985 | 0.697 | -0.56 | -0.006 | -0.237 | 1.3 | 1.72 | 0.322 |
| NC(=O)[C@@H]1[C@H]2C(=O)O[C@H](c3ccccc3)[C@H](c3ccccc3)N2[C@H](c2ccc(OCCO)cc2)[C@@]12C(=O)Nc1ccc(C#CC3=CCCCC3)cc12 | 1.36 | -3.2 | 0.759 | 0.658 | -0.223 | 0.0182 | 0.031 | 0.0415 | 1.06 | 0.711 |
| COc1ccc([Si](C)(C)[C@H]2[C@H](CCn3cc([C@H](O)c4ccccc4)nn3)O[C@@]3(C(=O)N(C)c4ccccc43)[C@@H]2C)cc1 | -0.455 | -2.37 | -0.759 | 0.418 | 0.947 | -0.119 | -0.0793 | -0.266 | -0.773 | -0.909 |
| O=C(O)[C@H](Cc1ccccc1)n1cc(-c2ccccc2)nn1 | 0.52 | 0.36 | 0.506 | 0.14 | -0.372 | -0.152 | -0.237 | 0.297 | 0.635 | 0.327 |
